Rows were chosen to be rich in hits. Some 19% of all compounds tested hit in one or more screens of this group.
IL-1B inflam inh: blocks inflammasome-driven IL-1 beta release | THP-1 LPS/ATP IL-1B secretion, AlphaLISA, 16 h; active compounds read low | activity change, % at 57.5 µM | 4.7% of 360,000 active | AID 743279; in the data active = activity change below about -50%; inconclusive = mostly about -30% to -49%
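THP-1 cells pretreated 1 hr with compounds (up to 57.5 uM final), then stimulated with LPS (250 ng/mL final) plus ATP (1.25 mM final); secreted IL-1B measured by AlphaLISA after 16 hr, decreased signal indicating inhibition.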
HT1080-NT tox: kills 2HG-producing HT-1080-NT fibrosarcoma cells | HT-1080-NT fibrosarcoma viability, CellTiter-Glo ATP luminescence, 48 h | 1.6% of 360,000 active | Potency, µM (series often up to 46.1 µM), for inactives: top-dose activity, negative = less viability, hits mostly cytotoxic;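 also: NT is the 2HG producing partner of a matched IDH1 knockdown line; potency is read from the fitted curve at half-maximal effect; 0% = DMSO-treated cells and -100% = media-only wells without cells; nearly all actives have a fitted effect of over 55% in size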
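HT-1080-NT fibrosarcoma cells (2HG-overproducing), 750 cells/well in RPMI with 5% FBS, dosed after 2 h and incubated 48 h at 37C. CellTiter-Glo luminescence normalized to DMSO and no-cell wells; concentration-response curves fitted and classed.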
TDP1 cell noCPT: qHTS for Inhibitors of human tyrosyl-DNA phosphodiesterase 1 (TDP1): qHTS in cells in absence of CPT; DT40 Tdp1-/- hTDP1 cells, no CPT, ATP luminescence, 48 h; Potency, µM (series often up to 46.2 µM), inactives show at the highest dose activity change, negative = growth inhibition, actives largely listed as inhibitors; 15% of 420,000 active; also: potency is read from the fitted curve at half-maximal effect; nearly all actives have a fitted effect of over 55% in size
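Growth kinetics read by CellTiter-Glo luminescence after ≥48 hr at 37 °C. Cells: DT40 Tdp1-/- stably carrying human TDP1, 400 per well, compound exposure in the absence of CPT (DMSO vehicle).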
HT1080 IDH1KD tx: kills HT-1080 cells with IDH1 knockdown. HT-1080 IDH1 knockdown viability, ATP luminescence, 48 h. 2% of 360,000 active. AID 686971. Potency, µM (top dose mostly 46.1 µM), without a hit: at the highest dose activity, negative = toxicity, most hits filed as cytotoxic;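 also: potency is read from the fitted curve at half-maximal effect; 0% = DMSO wells and -100% = cell-free medium wells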
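IDH1KD HT-1080 cells, 750/well, RPMI + 5% FBS; compound pinned after 2 h settling; 48 h, 37 °C; CellTiter-Glo luminescence; % activity normalised to DMSO and no-cell wells; curves fitted, classed by r2 and efficacy.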
DT40 TDP1 CPT: growth inhibition of DT40 Tdp1-/-;hTDP1 cells with camptothecin (screen for TDP1 inhibitors) | Potency, µM (series often up to 46.2 µM), for inactives: at the top dose activity change, negative = growth inhibition, hits mostly inhibitors | chicken DT40 Tdp1-/-;hTDP1 cells + 20 nM CPT, ATP luminescence, 48 h | AID 686979 | 12% of 420,000 active; also: potency is read from the fitted curve at half-maximal effect; nearly all actives have a fitted effect of over 55% in size
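Chicken DT40 Tdp1-/- cells complemented with human TDP1, 400 cells/well, exposed to compounds plus 20 nM camptothecin for at least 48 h at 37 C; viability read as ATP content by CellTiter-Glo luminescence.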
Numbers without * were called inactive; ? = inconclusive; . = not tested or not shown; [ ] = another dose, or the depositor's remark. Unless noted, calls follow the shape of the dose curve; as a rule, active = well fitted curve in the direction sought with a large enough effect; inconclusive = small, poorly fitted or top-dose-only effect, or another doubt; inactive = no such curve, though single readings can be large; an effect the other way counts as inactive or inconclusive. Unless noted, % is scaled to controls: 0 for no effect and ±100 for the full control effect.

SMILES | IL-1B inflam inh | HT1080-NT tox | TDP1 cell noCPT | HT1080 IDH1KD tx | DT40 TDP1 CPT
O=C(NCCC1=CCCCC1)c1cc(-c2ccccn2)nc2ccccc12 | 10 | 9% | 9% | 8% | 8%
C=CCOn1c(=O)c(-c2ccc(OCC)cc2)[n+]([O-])c2ccccc21 | 0 | ? | -20% | ? | 5%
CCc1ccc(C2=Nn3c(nnc3-c3cccs3)SC2)cc1 | -6 | -22% | 21µM* | ? | ?
COC(=O)c1cc(=O)n(Cc2ccco2)c(=Nc2ccc(F)cc2)s1 | -18 | 23µM* | ? | ? | 21µM*
O=c1c2ccccc2ncn1-c1ccc(Cl)cc1[N+](=O)[O-] | -2 | 6% | ? | 2% | ?
CCOc1ccccc1C=C1SC(=S)NC1=O | -9 | -22% | ? | -20% | -28%
CCN1c2ccccc2-c2nc3ccccc3n2C1c1cccs1 (stereo unspecified) | 21 | -16% | 13µM* | -1% | 23µM*
COc1ccccc1CCCNC(=O)C1CCC(=O)N(CCc2cccc(F)c2)C1 (stereo unspecified) | 11 | 3% | 18µM* | 6% | ?
COc1cc(NC(=O)CN2C(=O)CN(C)C(=O)c3ccccc32)cc(OC)c1OC | . | . | 1% | . | -17%
O=C(CSc1ccc2nnc(-c3cccc(F)c3)n2n1)N1CCCc2ccccc21 | 6 | -7% | 18µM* | 2% | ?
COc1ccc(-c2cc(-c3ccc(O)cc3)nc(N)c2C#N)cc1OC | -23 | -4% | ? | ? | ?
COc1ccccc1N(C)S(=O)(=O)c1ccc(Cl)c(C(=O)N2CCC2)c1 | 17 | 1% | ? | 0% | 16µM*
O=C(N/N=C/c1ccccc1O)C1CC(=O)N(c2ccc(Cl)cc2)C1 (stereo unspecified) | 178 | ? | 3.7µM* | 3.3µM* | 7.3µM*
CCCCOC(=O)c1ccc(NC(=O)CSc2nc3c(c(=O)[nH]2)CCCC3)cc1 | . | . | 13µM* | . | ?
O=C(NCCc1ccccc1)C1CCC(CNS(=O)(=O)c2cccc3cccnc23)CC1 (stereo unspecified) | -15 | -4% | 23µM* | -11% | 16µM*
O=c1cc(O)c2ccc(O)cc2o1 | -8 | -15% | ? | -3% | ?
O=C(Nc1nnc(S(=O)(=O)N2CCCCC2)s1)c1ccccc1Br | -16 | -4% | ? | -6% | ?
Fc1ccc(Nc2nc(-c3cccc(Cl)c3)c3c(n2)-c2ccccc2OC3)cc1 | . | . | ? | . | -11%
C[N+](C)(C)CCCCCC(=O)/C=N/O | 16 | 6% | 3% | 11% | 8%
COc1ccc(C2CC(c3cccc([N+](=O)[O-])c3)=NN2/C(C)=C/C(C)=O)cc1 (stereo unspecified) | 1 | -5% | ? | -4% | 16µM*
COc1ccc2[nH]c3c(c2c1)CCN1C(=O)C(CC(=O)NCc2ccc(OC)c(OC)c2)C[C@H](C(=O)N(C(C)C)C(C)C)[C@@]31C (stereo partly specified) | -9 | -3% | ? | -4% | ?
CN(CC(=O)Nc1ccc(Cl)c(C(F)(F)F)c1)C(=O)CCCNC(=O)c1ccc(Cl)cc1 | -22 | ? | 15µM* | ? | 21µM*
COc1cccc(CNC(=O)CSc2nc3ccccc3nc2Cc2ccc(C)cc2)c1OC | . | . | -3% | . | 0%
Cc1ccc(C(NC(=O)C2CCN(CCOc3ccc(Cl)cc3)CC2)c2ccccn2)cc1 (stereo unspecified) | -70* | ? | ? | ? | ?
CSc1nc2sc3c(c2c(=O)n1-c1ccc(C)c(Cl)c1)CCN(C(C)=O)C3 | . | . | 15µM* | . | ?

Screens from PubChem.
